Assay results: PubChem BioAssay (NCATS)
Inconclusive results are not listed. Activity calls are given as the source filed them. The call rests on the fitted dose curve; in most records, active means well fitted curve in the direction sought with a large enough effect; inconclusive means small, poorly fitted or top-dose-only effect, or another doubt; inactive means no such curve, though single readings can be large; an effect the other way counts as inactive or inconclusive.

How the values were obtained:
NIH3T3 = experiment: qHTS assay to identify novel small-molecules to repurpose for Merkel cell carcinoma treatment (AID 1296009); details: MCC and control cell lines, CellTiter-Glo viability, 72 h; series mostly up to 44.8 µM; further: nearly all actives have a fitted effect of over 60% in size
Outline: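 qHTS format: cells treated with library compounds in DMSO across 8 (NPC) or 11 (MIPE) concentrations. Readout after 72 hr at 37 degree celsius was CellTiter-Glo luminescence.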

CAOV3 = experiment: Primary qHTS to identify gynecologic anti-cancer compounds using libraries of approved drugs and bioactive compounds (AID 1345084); details: Gynecologic cancer cell panel viability, ATPlite luminescence, 48 h; series mostly up to 57.5 µM; further: nearly all actives have a fitted effect of over 55% in size; further: potency means the concentration at half of the fitted maximal effect; on activity change, negative = cytotoxicity: on the % scale 0 is the no-effect control and ±100 the full control effect
Outline: (§1)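 Measured: luminescence after ATPlite addition (15 min, RT). Exposure: 48 h, 37 C, 5% CO2.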

CASKI = experiment: as above; details: Gynecologic cancer cell panel viability, ATPlite luminescence, 48 h; series mostly up to 57.5 µM
Outline: as §1

Es-2 = experiment: as above; details: Gynecologic cancer cell panel viability, ATPlite luminescence, 48 h; series mostly up to 57.5 µM
Outline: as §1

HeLa = experiment: as above; details: Gynecologic cancer cell panel viability, ATPlite luminescence, 48 h; series mostly up to 57.5 µM
Outline: as §1

Hek293T = experiment: as above; details: Gynecologic cancer cell panel viability, ATPlite luminescence, 48 h, control line for the selectivity index; series mostly up to 57.5 µM
Outline: as §1

JEG-3 = experiment: as above; details: Gynecologic cancer cell panel viability, ATPlite luminescence, 48 h; series mostly up to 57.5 µM
Outline: as §1

OV90 = experiment: as above; details: Gynecologic cancer cell panel viability, ATPlite luminescence, 48 h; series mostly up to 57.5 µM
Outline: as §1

PA-1 = experiment: as above; details: Gynecologic cancer cell panel viability, ATPlite luminescence, 48 h; series mostly up to 57.5 µM
Outline: as §1

C33A = experiment: as above; details: Gynecologic cancer cell panel viability, ATPlite luminescence, 48 h; series mostly up to 57.5 µM
Outline: as §1

C/C=C/[C@@H]1C=C[C@@H]2C[C@H](C)CC[C@H]2[C@]1(C)/C(O)=C1/C(=O)[C@@H](CO)N(C)C1=O
inactive: Potency (NIH3T3) | Potency (CAOV3) | Potency (CASKI) | Potency (Es-2) | Potency (HeLa) | Potency (Hek293T) | Potency (JEG-3) | Potency (OV90) | Potency (PA-1)

Cc1[nH]c2ccccc2c1CCNCc1ccc(/C=C/C(=O)NO)cc1
active: Potency (C33A) 251 nM | Potency (CAOV3) 1000 nM | Potency (CASKI) 447 nM | Potency (Es-2) 355 nM | Potency (HeLa) 126 nM | Potency (Hek293T) 1580 nM | Potency (JEG-3) 251 nM | Potency (OV90) 1000 nM

CC(=O)O[C@H]1CC2C(COC(=O)CC(C)C)=CO[C@@H](OC(=O)CC(C)C)C2[C@]12CO2 (stereo not given in full)
inactive: Potency (NIH3T3) | Potency (C33A) | Potency (Es-2) | Potency (HeLa) | Potency (Hek293T) | Potency (JEG-3) | Potency (OV90)

CCCN(CCc1ccsc1)C1CCc2c(O)cccc2C1 (stereo not given)
inactive: Potency (NIH3T3) | Potency (C33A) | Potency (CASKI) | Potency (Es-2) | Potency (HeLa) | Potency (Hek293T) | Potency (JEG-3) | Potency (OV90) | Potency (PA-1)

CC(=O)OC(C)(C)/C=C/C(=O)[C@](C)(O)[C@H]1C(O)C[C@@]2(C)[C@@H]3CC=C4[C@@H](C=C(O[C@@H]5O[C@H](CO)[C@@H](O)[C@H](O)[C@H]5O)C(=O)C4(C)C)[C@]3(C)C(=O)C[C@]12C (stereo not given in full)
inactive: Potency (NIH3T3) | Potency (C33A) | Potency (CASKI) | Potency (Es-2) | Potency (HeLa) | Potency (Hek293T) | Potency (JEG-3) | Potency (OV90) | Potency (PA-1)

COc1cc2ncnc(Nc3cccc(I)c3)c2cc1OC
inactive: Potency (NIH3T3) | Potency (C33A) | Potency (CASKI) | Potency (Es-2) | Potency (Hek293T) | Potency (JEG-3) | Potency (OV90) | Potency (PA-1)

Cc1cc2occ(CN(C)CCN(C)Cc3cn(-c4cccc(C(F)(F)F)c4)c4ccccc34)c(=O)c2cc1C
active: Potency (C33A) 31600 nM

CC(=O)OC1C(OC(=O)c2ccccc2)C2C(C)(C)CCC(OC(C)=O)C2(C)C23CCC(C)(C2)C(=O)CC13 (stereo not given)
inactive: Potency (NIH3T3) | Potency (C33A) | Potency (CASKI) | Potency (Es-2) | Potency (HeLa) | Potency (Hek293T) | Potency (JEG-3) | Potency (OV90) | Potency (PA-1)

COc1cc(/C=N\NC(=O)c2ccc3c(c2)OCO3)ccc1OCc1ccccc1
inactive: Potency (C33A) | Potency (CAOV3) | Potency (CASKI) | Potency (Es-2) | Potency (HeLa) | Potency (Hek293T) | Potency (JEG-3)

O=C(Nc1ccn(Cc2ccc(O)cc2C(F)(F)F)n1)c1c(F)cccc1F
inactive: Potency (NIH3T3) | Potency (C33A) | Potency (CASKI) | Potency (Es-2) | Potency (Hek293T) | Potency (JEG-3) | Potency (OV90) | Potency (PA-1)

C=C1CCCC2(C)CCC(C(C)(C)OC3OC(C)C(O)C(O)C3OC(=O)/C(C)=C\C)CC12 (stereo not given)
inactive: Potency (NIH3T3) | Potency (C33A) | Potency (CASKI) | Potency (Es-2) | Potency (HeLa) | Potency (Hek293T) | Potency (JEG-3) | Potency (OV90) | Potency (PA-1)

CCn1c(-c2nonc2N)nc2c(C#CC(C)(C)O)ncc(OCC3CCCNC3)c21 (stereo not given)
inactive: Potency (NIH3T3) | Potency (Es-2) | Potency (HeLa) | Potency (JEG-3)
active: Potency (PA-1) 28200 nM

COc1ccc(-c2ccccc2)cc1NS(=O)(=O)c1cc(Cl)cc(Cl)c1O
inactive: Potency (C33A) | Potency (CAOV3)

CC(=O)NCc1cccc(OC[C@@H](O)CNCCc2ccc(NS(=O)(=O)c3ccccc3)cc2)c1
inactive: Potency (NIH3T3) | Potency (C33A) | Potency (CASKI) | Potency (Es-2) | Potency (HeLa) | Potency (Hek293T) | Potency (JEG-3) | Potency (PA-1)

C=C1CO[C@@]2(O[C@H]3CC4C5CC=C6C[C@@H](O)C[C@@H](O[C@@H]7OC[C@H](O)[C@H](O[C@@H]8OC[C@@H](O)[C@H](O)[C@H]8O)[C@H]7O[C@@H]7O[C@@H](C)[C@H](OC(C)=O)[C@@H](OC(C)=O)[C@H]7OC(C)=O)[C@]6(C)C5CC[C@]4(C)[C@@H]3[C@@H]2C)[C@@H](O)[C@H]1OC1OC(C)C(O)C(O)C1O (stereo not given in full)
active: Potency (OV90) 2820 nM | Potency (PA-1) 3550 nM
inactive: outcome (NIH3T3) inactive [at 9.27 µM] | activity change, negative = cytotoxicity (CAOV3) -13% [at 6.55 µM] | activity change, negative = cytotoxicity (CASKI) -16.5% [at 6.55 µM] | activity change, negative = cytotoxicity (Es-2) -0.0762% [at 6.55 µM] | activity change, negative = cytotoxicity (HeLa) -7.77% [at 6.55 µM] | activity change, negative = cytotoxicity (Hek293T) -3.45% [at 6.55 µM] | activity change, negative = cytotoxicity (JEG-3) -10.9% [at 6.55 µM]

CCN(CC)CCCCCCNc1cc(OC)cc2c(C)ccnc12
inactive: Potency (C33A) | Potency (CAOV3) | Potency (CASKI) | Potency (Es-2) | Potency (HeLa) | Potency (Hek293T)

CC(C)C[C@@H]1NC(=O)[C@@H](Cc2ccccc2)NC(=O)C(CCCCCC(=O)C2CO2)NC(=O)[C@@H]2CCCCN2C1=O (stereo not given in full)
inactive: Potency (C33A) | Potency (CAOV3) | Potency (HeLa) | Potency (Hek293T)
active: Potency (CASKI) 708 nM | Potency (Es-2) 2240 nM

CC(=O)NC(C(=O)O[C@H]1CCC(C)(C)[C@@H]2CC=C3C(=O)OCC3(O)[C@@]12C)C(C)C (stereo not given in full)
inactive: Potency (NIH3T3) | Potency (CAOV3) | Potency (CASKI) | Potency (Es-2) | Potency (HeLa) | Potency (Hek293T) | Potency (JEG-3)

C/C=C(\C)[C@@H]1C(C)=C[C@@H]2[C@H]([C@@H]1/C=C/C=C/C(=O)O)[C@@H](C)CC[C@@H]2O
inactive: Potency (C33A)

C=C(COC(=O)C(O)C(O)CN)C12OC1C1(C)C(=CC2=O)C(O)C(O)CC1C (stereo not given)
inactive: Potency (NIH3T3) | Potency (C33A) | Potency (CASKI) | Potency (Es-2) | Potency (HeLa) | Potency (Hek293T) | Potency (JEG-3) | Potency (OV90) | Potency (PA-1)

CCC(=C(c1ccc(OCCN2CCCC2)cc1)c1ccc(OCCN2CCCC2)cc1)c1ccccc1
inactive: Potency (C33A) | Potency (CAOV3) | Potency (CASKI) | Potency (Es-2) | Potency (HeLa) | Potency (Hek293T) | Potency (JEG-3)

C=CC(C)(O)CC/C=C(\C)C(=O)OC1C(O)C(CO)OC(OC(=O)C23CCC(C)(C)CC2C2=CCC4C5(C)CCC(OC6OC(COC7OCC(OC(C)=O)C(O)C7OC7OC(COC(C)=O)C(O)C(O)C7OC(C)=O)C(O)C(O)C6OC6OCC(O)C(O)C6O)C(C)(C)C5CCC4(C)C2(C)C(O)C3O)C1OC1OCC(OC2OCC(O)C(OC3OCC(O)C(O)C3O)C2O)C(O)C1O (stereo not given)
inactive: activity change, negative = cytotoxicity (C33A) -0.479% [at 6.55 µM] | activity change, negative = cytotoxicity (CAOV3) -0.149% [at 6.55 µM] | activity change, negative = cytotoxicity (CASKI) -8.72% [at 6.55 µM] | activity change, negative = cytotoxicity (Es-2) -2.99% [at 6.55 µM] | activity change, negative = cytotoxicity (HeLa) -14% [at 6.55 µM] | activity change, negative = cytotoxicity (Hek293T) -1.14% [at 6.55 µM] | activity change, negative = cytotoxicity (JEG-3) -2.85% [at 6.55 µM]

N#Cc1cnc2c(Cl)cc(NCc3cn(CCN4CCCCCC4)nn3)cc2c1Nc1ccc(F)c(Cl)c1
inactive: Potency (C33A) | Potency (CAOV3) | Potency (CASKI) | Potency (Es-2) | Potency (HeLa) | Potency (Hek293T) | Potency (JEG-3)

CO[C@H]1C[C@@H]2CC[C@@H](C)[C@@](O)(O2)C(=O)C(=O)N2CCCC[C@H]2C(=O)O[C@H]([C@@H](C)C[C@@H]2CC[C@@H](O)[C@H](OC)C2)CC(=O)[C@H](C)/C=C(\C)[C@@H](O)[C@@H](OC)C(=O)[C@H](C)C[C@H](C)/C=C/C=C/C=C/1C
inactive: Potency (C33A) | Potency (CAOV3) | Potency (CASKI) | Potency (Es-2) | Potency (HeLa) | Potency (Hek293T) | Potency (JEG-3)
